Screening results: PubChem, National Center for Advancing Translational Sciences (NCATS)
This is one part of a sample in which hits are shown more often than they occur.
NS1 inh = blocks influenza NS1 protein function; Potency, µM (top dose mostly 46.1 µM), for inactives: top-dose activity, positive = more growth; actives 0.4% (n = 270,000); AID 2326; calls by dose curve; further: actives are rising curves; nearly all actives have a fitted effect of over 50% in size
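A cell-based growth assay was used: compounds that relieve NS1-induced slow growth of budding yeast raise OD600. Assay medium was yeast nitrogen base with ammonium sulphate and -URA supplement, pH 6.0, with 2% galactose.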
Cruzain noTriton = blocks cruzain activity in detergent-free assay | P25779 | purified cruzain, Z-FR-AMC fluorescence, no detergent | Potency, µM, inactives show max response, negative = inhibition, actives largely listed as inhibitors | actives 2.3% (n = 200,000) | AID 1476;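 further: plate controls were enzyme without inhibitor for no effect and buffer without enzyme for full effect; nearly all actives have a fitted effect of over 40% in size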
Target sequence (P25779 123-467 limits assumed): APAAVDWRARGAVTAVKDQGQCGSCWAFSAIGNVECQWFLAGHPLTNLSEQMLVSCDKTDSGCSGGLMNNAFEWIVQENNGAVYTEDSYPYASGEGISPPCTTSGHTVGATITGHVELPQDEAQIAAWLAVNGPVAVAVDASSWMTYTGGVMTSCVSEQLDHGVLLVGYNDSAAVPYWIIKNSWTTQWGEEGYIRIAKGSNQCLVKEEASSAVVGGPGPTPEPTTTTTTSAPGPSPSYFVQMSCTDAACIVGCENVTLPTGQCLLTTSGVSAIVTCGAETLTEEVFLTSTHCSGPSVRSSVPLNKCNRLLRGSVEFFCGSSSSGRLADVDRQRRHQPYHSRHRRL
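Purified cruzain at 1.5 nM, pre-incubated 15 min with compound at room temperature in 100 mM sodium acetate pH 5.5, 5 mM DTT, 0.00005% Triton X-100. Reaction started with 2 uM Z-FR-AMC; AMC fluorescence increase over 60 s gives rate.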
Cruzain inh Det = inhibitors of Trypanosoma cruzi cruzain with detergent; actives 0.43% (n = 200,000); purified cruzain, Z-FR-AMC fluorescence, 0.01% Triton; AID 1478; Potency, µM, without a hit: max response, negative = inhibition, actives largely listed as inhibitors; P25779;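 further: plate controls were neutral wells for no effect and buffer without enzyme for full effect; nearly all actives have a fitted effect of over 40% in size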
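Cruzain (1.5 nM) preincubated 15 min at RT with compound in 100 mM sodium acetate pH 5.5, 5 mM DTT, 0.01% Triton X-100. Reaction started with 2 uM Z-FR-AMC; AMC fluorescence (ex 360/em 450 nm) change over 60 s gave rate.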
Active calls of the source: *; u = inconclusive; x = no result given; ! = not confirmed by another sample. Unless noted, the call rests on the fitted dose curve; in most records, active means well fitted curve in the direction sought with a large enough effect; inconclusive means small, poorly fitted or top-dose-only effect, or another doubt; inactive means no such curve, though single readings can be large; an effect the other way counts as inactive or inconclusive. Potency means the concentration at half of the fitted maximal effect.

SMILES	NS1 inh	Cruzain noTriton	Cruzain inh Det
CS/C(N)=C(C#N)/C(C#N)=C(\N)SC	x	-10%	1%
CC(C)CC(c1nnnn1Cc1cccs1)N1CCN(c2nc3ccccc3s2)CC1 (stereo not given)	7%	32µM*	-5%
CC(C)C[C@@H](CC(=O)N[C@@H](CCC(=O)O)CC(=O)O)NC(=O)[C@@H]1CCCC[C@H]1NC(=O)C[C@@H](NC(=O)C[C@H](Cc1c[nH]c2ccccc12)NC(=O)[C@@H]1CNCC[C@H]1N)C(C)C	x	-2%	0%
Clc1ccc(-c2csc(N3CCC(c4ccccc4)C3)n2)cc1 (stereo not given)	8%	-7%	3%
C[C@@H]1O[C@H](OC2[C@@H](O)[C@H](O)C(O)[C@H](O)[C@H]2O)[C@@H](N)C[C@@H]1N=C(N)C(=O)O (stereo not given in full)	-3%	1%	-3%
CCOC(=O)c1cnc2cc(-c3ccc(Cl)cc3)nn2c1N	-15%	10µM*	9%
CCNC(=O)[C@H]1O[C@@H](n2cnc3c(N)ncnc32)[C@H](O)[C@H]1O	-8%	-5%	-1%
CN1CCN(c2ncnc3ccc(-c4cccc(NS(C)(=O)=O)c4)cc23)CC1	x	-3%	0%
O=S(=O)(c1ccc(Cl)cc1)N1CCN(c2nc(-c3cccs3)nc3ccccc23)CC1	11%	10µM*	-7%
CC1CCN(c2ccccc2NC(=S)NC(=O)c2ccc(-c3cccc([N+](=O)[O-])c3)o2)CC1	1%	7.9µM*	2%
CCOC(=O)C1=C(C)N=c2s/c(=C\c3cccc(OCC(=O)O)c3)c(=O)n2C1c1ccccc1 (stereo not given)	27%	x	x
CN(C)C(=O)c1nc2ccccc2s1	-3%	0%	-1%
O=C1C(c2[nH]c3ccc(S(=O)(=O)O)cc3c2O)=Nc2ccc(S(=O)(=O)O)cc21	x	-3%	1%
CN(Cc1ccccc1)C(=O)C1CCC(CNS(=O)(=O)c2ccc3c(c2)CCCC(=O)N3)CC1 (stereo not given)	x	u	1%
CCN(C(=O)COC(=O)Cc1c[nH]c2ccccc12)C1CCS(=O)(=O)C1 (stereo not given)	3%	x	x
Cc1ccccc1Nc1sc(C(=O)c2ccc3c(c2)OCO3)c(N)c1S(=O)(=O)c1ccccc1	x	7.9µM*	-3%
CCOC(=O)c1ccc2c(c1)N(Cc1ccc(F)cc1Cl)C(=O)c1ccccc1S2(=O)=O	x	10µM*	1%
O=C(OC1Cc2c(O)cc(O)cc2OC1c1cc(O)c(O)c(O)c1-c1c(C2Oc3cc(O)cc(O)c3CC2OC(=O)c2cc(O)c(O)c(O)c2)cc(O)c(O)c1O)c1cc(O)c(O)c(O)c1 (stereo not given)	x	-11%	-18%
COc1cccc(C2CC(=O)N3CN(C4CCCCC4)CSC3=C2C#N)c1 (stereo not given)	x	10%	28µM*
CCCOc1ccc(-c2c(C(=O)N/N=C/c3ccc(OC)cc3)nnn2-c2nonc2N)cc1	11%	u	-8%
CCN(CC)c1ccc(C2Nc3cccc4cccc(c34)N2)cc1	15%	x	x
CCNc1oc(-c2ccc(OC)cc2)nc1S(=O)(=O)c1ccc(Br)cc1	1%	-1%	-3%
N#CCCn1cnc2c1NC=NC2Cl (stereo not given)	x	-7%	-2%
CC(=O)N=c1sc2ccccc2n1C	1%	-4%	0%
COc1ccc(-n2c(=S)[nH]c3cc(C(=O)Nc4cccc(C)c4)ccc3c2=O)cc1	6%	13µM*	1%
SMILES	NS1 inh	Cruzain noTriton	Cruzain inh Det
Cc1cc(C(=O)COC(=O)CNC(=O)c2ccc(Cl)c(Cl)c2)c(C)n1Cc1ccco1	3%	-12%	10µM*
COc1ccc(C(=O)NN=C2CCCC2)cc1	6%	x	x
Cn1nnc2c(N3CCN(c4ccc(F)cc4)CC3)ncnc21	x	u	-5%
Cc1ccc(C(C(=O)NC2CCCCC2)N(C(=O)Cc2c[nH]c3ccccc23)c2ccccc2)o1 (stereo not given)	7%	-7%	-2%
CCOC(=O)CSc1nc2c(sc3ccccc32)c(=O)n1Cc1ccc(OC)cc1	x	4%	2%
Cc1nccc2c1[nH]c1ccccc12	-10%	40µM*!	u
CCCCC/C=C\C/C=C\C/C=C\C/C=C\CCCCCC(=O)NCCCC(=O)O	x	-11%	4%
Cc1ccc(C)c(NC(=O)CSc2nnc([C@@H](N)Cc3c[nH]c4ccccc34)o2)c1	u	25µM*	u
CCc1nc2cccnc2n1-c1ccc(CC(=O)Nc2cccc(C)c2C)cc1	x	-5%	16µM*
COC(=O)c1cc2c(=O)n3ccccc3nc2n(C)c1=N	-7%	u	11µM*
COc1cc(-c2ccc(NC(C)=O)c(OC)c2)ccc1NC(C)=O	-3%	x	x
COC(=O)C1=C(C)Nc2nc(SCc3ccccc3)[nH]c(=O)c2C1c1cccs1 (stereo not given)	20%	25µM*	-1%
O=C(N/N=C\c1cccc(O)c1)c1ccncc1	-4%	5%	0%
CC(C)Sc1nc(SCC(=O)NCc2ccco2)c2c3c(sc2n1)COC(C)(C)C3	2%	25µM*	25µM*
CC/C=C/C#N	x	4%	3%
